Compounds with a hit are over-represented: about 2.3% of the library has one in this group of screens.
Nrf2 ARE act – activators of Nrf2 (ARE) signaling; AREc32 ARE-luciferase reporter (MCF7-derived line), luminescence, 24 h; Potency, µM (highest dose often 46.1 µM), usual class: activators; actives 0.31% (n = 410,000); also: nearly all actives have a fitted effect of over 65% in size
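AREc32_Fluc, 1000 cells/well, OPTI-MEM + 5% FBS, o/n 37 deg C 5% CO2; 23 nL cpd by pin tool, 24 hr; Steady-Glo 30 min RT, luminescence.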
IL-2 act – activators of IL-2 | IL-2 activation reporter assay, cell-based qHTS; stimulated with anti-CD3/CD4/CD28 beads; in transgenic mouse T cells | activation, % (series mostly up to about 46 µM) | actives 0.065% (n = 360,000) | AID 652025; in the data active = activation above about 50%; inconclusive = mostly about 30% to 49%
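Using fluorescent plate cytometry, EGFP and DsRed are detected in transgenic mouse T cells stimulated 18 h at 37 degrees C with antibody-coated beads after 60 min compound pretreatment.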
Nrf2 inh – Nrf2 pathway inhibition | A549 ARE-Fluc reporter, luciferase luminescence, 18-24 h | AID 504444 | Potency, µM (series often up to 46 µM), hits mostly inhibitors | actives 2.1% (n = 360,000); also: nearly all actives have a fitted effect of over 60% in size
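Cells were seeded and rested 2 h, then exposed to compounds for 18-24 h. CellTiter-Fluor was read first as a viability measure. BugLite was added 15 min before the final luminescent read of ARE-luciferase activity in A549 cells.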
A549 viability – A549 cytotoxicity, counter-screen for Nrf2 inhibitors; A549 ARE-Fluc cells, CellTiter-Fluor viability, 18-24 h; actives 0.16% (n = 390,000); Potency, µM (series often up to 46 µM), hits mostly inhibitors
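A549 ARE-Fluc cells in 5% FBS OPTI-MEM, 5000 cells/well, rested 2 h then exposed to compounds in concentration-response for 18-24 h at 37 °C. Viability by CellTiter-Fluor fluorescence (Ex 405/Em 525) after 30 min; luciferase luminescence (BugLite, 15 min, RT) read afterwards.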
Hits are given with their value; 0 = inactive; ? = inconclusive; - = no result shown; [ ] = another dose, or the depositor's remark. Unless noted, calls follow the shape of the dose curve; as a rule, active = well fitted curve in the direction sought with a large enough effect; inconclusive = small, poorly fitted or top-dose-only effect, or another doubt; inactive = no such curve, though single readings can be large; an effect the other way counts as inactive or inconclusive.

SMILES	Nrf2 ARE act	IL-2 act	Nrf2 inh	A549 viability
Cc1cc(C)cc(OCC(=O)NNC(=O)c2ccccn2)c1	0	0	10.3µM	0
CC(C)(C)c1csc(NC(=O)CCS(=O)(=O)c2ccc(F)cc2)n1	?	0	-	-
N/C(=N/OC(=O)c1ccccc1Cl)c1nonc1N	13µM	0	?	0
O=C(Nc1ccc(C(F)(F)F)cc1)c1ccc(NC(=O)C2CCCO2)cc1 (stereo not given)	0	0	20.6µM	0
Cc1ccc(F)cc1NC(=O)COC(=O)c1ccc(S(C)(=O)=O)c([N+](=O)[O-])c1	-	-	0	0
Cc1cccc(Cn2c(O)c(N=NC(=S)Nc3ccccc3F)c3ccccc32)c1	0	0	5.8µM	?
Cc1ccc(CNc2ncnc3ccc(-c4ccc5c(c4)OCO5)cc23)s1	-	-	0	0
COc1ccc(CCNC(=O)c2ccc(Cn3c(=O)[nH]c4cc(OC)c(OC)cc4c3=O)cc2)cc1OC	0	-	0[9.27 µM]	0
COC(=O)c1cc2oc(C)cc2n1CC(=O)Nc1ccc(C)cc1C	0	-	0	0
CCC(Oc1ccc(F)cc1)C(=O)Nc1nc(-c2ccc(F)cc2)ns1 (stereo not given)	0	-	16µM	?
CCOC(=O)c1c(C)nc2sc3c(=O)n(-c4ccc(C(C)=O)cc4)nnc3c2c1-c1ccc(OC)cc1	0	0	14.6µM	0
Cc1cc(C)c(C(=O)/C=C/c2cccc3ccccc23)c(=O)[nH]1	0	0	18.4µM	?
Cc1ccc(S(=O)(=O)N2CCOC2CNC(=O)C(=O)NCCCc2ccccc2)cc1 (stereo not given)	0	0	20.6µM	0
Cc1noc2ncnc(NCCc3ccccc3)c12	0	-	?	0
CN(CC(=O)Nc1ccc(F)cc1)C(=O)c1cccc(S(=O)(=O)N2CCN(c3ccccc3)CC2)c1	0	0	?	0
C/C(=N\NC(=O)c1csc(C)c1C)c1ccco1	0	0	?	0
CC(=O)c1c(C)[nH]c(C(=O)OCC(=O)Nc2cccnc2Cl)c1C	0	0	25.9µM	0
O=C(CCl)NCCN1C(=O)S/C(=C\c2cccnc2)C1=O	12.6µM	0	0	0
O=C(CSc1nnc(-c2ccncc2)n1Cc1ccco1)Nc1nc(-c2ccccc2)cs1	0	0	13µM	?
O=C(Nc1cccc([N+](=O)[O-])c1)c1ccncc1	11µM	0	0	0
CCc1ccc(S(=O)(=O)c2cn(C)c3ccc(C)cc3c2=O)cc1	0	-	0	0
ClC(Cl)c1nnc(-c2ccccc2)c(-c2c[nH]c3ccccc23)n1	0	0	10.3µM	?
O=C(NCc1cccnc1)c1ccc(COc2ccccc2Br)cc1	0	0	?	0
CCN1CCN(C(=O)CCN(CC(C)C)c2nc(-c3cccs3)nc3ccccc23)CC1	-	-	0	0
COc1ccc(CCN2C(=S)N(C)C(=O)C2CC(=O)Nc2ccc(OC)cc2)cc1 (stereo not given)	0	0	0	0
SMILES	Nrf2 ARE act	IL-2 act	Nrf2 inh	A549 viability
COC(=O)c1ccc(CNC(=O)Cn2cnc3c(SC)nc(N)nc32)cc1	0	0	23µM	0
Cc1ccc(CNCc2cc3c(C(C)(C)C)nn(-c4ccccc4)c3[nH]c2=O)cc1	0	0	?	0
Cc1cc(C)c(-c2csc(NC(=O)/C=C/c3cccs3)n2)c(C)c1	0	0	23µM	0
CCN(CC)c1ccc(NC(=O)c2cnc3ccccn3c2=O)c(C)c1	0	0	2.9µM	0
Cc1cc(Br)ccc1NC(=O)CN(C)C(=O)COc1cccc2c1OC(C)(C)C2	0	0	20.6µM	0
O=C(Cn1ncc2c([nH]c3ccccc32)c1=O)Nc1cccc(C(F)(F)F)c1	0	-	?	0
O=C1NC(=S)SC1=Cc1ccc2c(c1)OCO2	0	0	?	?
Nc1ncc(-c2ccccc2)c(-c2ccc(OCc3ccccc3)cc2O)n1	0	0	23µM	0
COc1cccc(N2CCN(C(=O)C3CCC(CNS(=O)(=O)c4ccc(Br)s4)CC3)CC2)c1 (stereo not given)	0	-	16.4µM	0
Cc1ccc(N2CCN(C(=O)c3cn(C)c4ccc(S(=O)(=O)N(C)C5CCCCC5)cc4c3=O)CC2C)cc1 (stereo not given)	0	-	0	0
COc1ccccc1N1CCN(C(=O)c2cc3c(=O)oc4ccc(C)cc4c3s2)CC1	0	-	0	0
COC(=O)c1sc(-c2cccs2)cc1N	8.9µM	0	0	0
COc1cccc(-c2cc(C(=O)Nc3cc(OC)c(OC)c(OC)c3)on2)c1	0	-	0	0
O=C(OCC#CCSc1nnc(-c2ccc(Cl)cc2)o1)c1ccc(F)cc1	-	-	0	0

High-throughput results: PubChem BioAssay, National Center for Advancing Translational Sciences (NCATS)
